Test results published in PubChem BioAssay (NCI).
The panel holds about 79,000 compounds, 15% with a hit somewhere; the sample as a whole holds those more often. Values without a mark were called inactive. Calls of active or inactive are those of the source. Cut-off read from the data, not from the text of the source: active = growth inhibition above about 70%; inactive = the rest.

Key:
[1] = NCI Yeast Anticancer Drug Screen. Data for the rad50 strain (AID 155);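 note: 0% = growth of vehicle-only cultures of the same strain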; details: S. cerevisiae rad50 strain growth inhibition; at 50.0 µM; active compounds read high
In short: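 Compounds were tested on a yeast strain with an engineered DNA damage repair alteration; the reported value is growth inhibition normalised to vehicle treatment.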

[2] = NCI Yeast Anticancer Drug Screen. Data for the mec2-1 strain (AID 157); details: S. cerevisiae mec2-1 strain, at 50.0 µM, active compounds read high
In short: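 Yeast mec2-1 mutant treated with compound. Readout: growth inhibition vs vehicle controls.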

[3] = NCI Yeast Anticancer Drug Screen. Data for the sgs1 mgt1 strain (AID 161);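 note: 0% = growth of cultures given vehicle only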; details: S. cerevisiae sgs1 mgt1 strain, at 50.0 µM, active compounds read high
In short: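 Mutant yeast exposed to compound; growth scored against vehicle-only wells.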

[4] = NCI Yeast Anticancer Drug Screen. Data for the cln2 rad14 strain (AID 165);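 note: 0% = growth equal to vehicle treated cultures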; details: S. cerevisiae cln2 rad14 strain, at 50.0 µM, active compounds read high
In short: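 cln2 rad14 yeast strain; compound exposure; growth inhibition read vs vehicle controls.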

[5] = NCI Yeast Anticancer Drug Screen. Data for the bub3 strain (AID 167); details: S. cerevisiae bub3 mutant strain, at 50.0 µM, active compounds read high
In short: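 Growth of a checkpoint-deficient yeast mutant is measured after compound exposure. Values represent inhibition relative to vehicle.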

[6] = NCI Yeast Anticancer Drug Screen. Data for the mlh1 rad18 strain (AID 175); details: S. cerevisiae mlh1 rad18 strain growth inhibition; at 50.0 µM; active compounds read high
In short: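 Yeast w/ defined DNA-repair lesions; compound exposure; growth vs vehicle controls → % inhibition.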

Row | SMILES | growth inhibition [1] [%] | growth inhibition [2] | growth inhibition [3] | growth inhibition [4] [%] | growth inhibition [5] [%] | growth inhibition [6] [%]
1 | CN(C)c1nc2oc(-c3ccccc3)c(-c3ccccc3)c2c2nnnn12 | 12 | 8.05% | 2.65% | 15.8 | 1.65 | -11.9
2 | CCCCCCC(C)(C)NC(N)=O | -9.4 | 4.4% | -4.5% | 16.8 | 3.75 | -11.8
3 | c1cc2cc(c1)CNCCNCCNCc1cccc(c1)CNCCNCCNC2 | -22.4 | -17.4% | -30.6% | 16.9 | 6 | -2.9
4 | Cc1cccc2c1Oc1ccccc1C2N1C(=O)c2ccccc2C1=O (configuration not stated) | 6.65 | 2.5% | 4.9% | 25.4 | 9.95 | 6.35
5 | Cc1ccc(F)cc1S(N)(=O)=O | -19.4 | -9.65% | -16.6% | -14.4 | 12.3 | -7.8
6 | O=C(CCN1CCOCC1)c1csc2ccccc12 | 27.6 | 36.9% | 12.9% | 14.9 | -5.35 | 17.8
7 | O=C1CC=NC(=S)N1 | -0.6 | 7% | 8.75% | 7.95 | -2.7 | 28.4
8 | c1ccc(C(SN=C2CCCCC2)(c2ccccc2)c2ccccc2)cc1 | -4.35 | -2.6% | -25.6% | 10.9 | -1.2 | -13.1
9 | Cc1cnc(NCCCCNc2ncc(C)c(-c3ccccc3O)n2)nc1-c1ccccc1O | -5.25 | 1.55% | -0.55% | -27.1 | -3.65 | 4.8
10 | CN(C)CCNc1cccc2oc3ccc(O)cc3c(=O)c12 | 8.2 | -4.95% | 9.55% | -2.3 | -4.95 | 7.4
11 | CSc1ccccc1C1CCCCCC1O (configuration not stated) | 11 | 12.8% | 5.65% | 12.8 | -30.6 | 10.1
12 | COC(=O)c1ccccc1C1CN=NC12Cc1c(ccc3c1CCC3)C2=O (configuration not stated) | -4.35 | -5.95% | -15.1% | -9.7 | 27.9 | -0.85
13 | [N-]=[N+]=CC(=O)C(CN)(Cc1ccccc1)c1ccc(Cl)cc1 (configuration not stated) | 35.1 | 1.45% | 9.1% | -31.9 | -9.45 | 9.05
14 | N/N=C(/C(=O)Nc1cccc(Cl)c1)C(C(=O)c1ccc(O)cc1O)C1OC(=O)c2ccccc21 (configuration not stated) | -17.4 | -14.3% | -8.1% | 0.85 | 6.1 | 20.1
15 | CC(OC(C(O)C=O)C(O)C(O)CO)C(=O)N[C@@H](C)C(=O)O (some centres not stated) | 6.1 | -8.55% | -0.75% | -2.45 | -9.2 | 25.8
16 | OCCCNc1ncnc2[nH]ncc12 | 7.7 | 16.1% | 11.6% | 59 | -4.9 | 13.4
17 | C/C(CC(=O)c1ccccc1)=C1\C(=O)NN(c2ccccc2)C1=O | 60.5 | 47.5% | 67.7% | 56.9 | 64.6 | 60.1
18 | O=[N+]([O-])c1ccc(S(=O)(=O)Nc2c([N+](=O)[O-])cc([N+](=O)[O-])c3ccccc23)cc1 | 36.6 | -3.9% | 21.4% | 12.7 | 2.7 | 18.4
19 | OCCOc1ccc(C(Cc2ccccc2)N(CCO)CCO)cc1 (configuration not stated) | -10.1 | 2.15% | 7.5% | -12.6 | 4.7 | -1.45

Row | SMILES | growth inhibition [1] [%] | growth inhibition [2] | growth inhibition [3] | growth inhibition [4] [%] | growth inhibition [5] [%] | growth inhibition [6] [%]
20 | CCCCC#CCC#Cc1ccccc1 | -4.3 | 5.25% | 6.85% | 23.2 | -10.9 | 10.1
21 | Cc1cc(C)n(C2=NCCN2)n1 | -26.1 | -33.7% | -14.1% | -33.2 | 4.2 | -17.6
22 | O=C(CCCCl)c1ccccc1 | 0.75 | -4% | -18.1% | 2.35 | -7.1 | -2.6
23 | C/C=C/C1OCCC(C)O1 (configuration not stated) | 41.3 | -12% | 9.1% | 21.1 | 4.95 | 11
24 | COc1ccccc1NC(=O)C1=C(C)NC(C)=C(C(=O)Nc2ccccc2OC)C1c1ccco1 | -4.8 | -8.65% | 20.4% | 4.3 | 29.4 | -11.9
25 | COc1cc(C=O)ccc1OC(=O)Nc1cccc(Cl)c1C | -0.55 | 18.6% | 15.8% | 1.9 | 37.2 | 17.8
26 | CCC1(C#N)N=C(c2ccccc2)c2ccccc2N1C(=O)OC (configuration not stated) | 5.7 | -1.9% | 17.8% | -28.9 | -35.5 | 18.1
27 | Nc1ccc(CCCCc2nc(N)nc(N)c2-c2ccc(Cl)c(Cl)c2)cc1 | 36.5 | 77% (active) | 88.8% (active) | 9.1 | 14.9 | 60.5
28 | COc1ccc(Nc2nnc(-c3nsc4ccccc34)s2)cc1 | -2.5 | -28.4% | -37.9% | 22.2 | -27.9 | -24.9
29 | CCOC(=O)C1CC(=O)c2cc(OC)c(OC)cc2C1c1ccc(OC)c(OC)c1 (configuration not stated) | 1.85 | -14.1% | 0.1% | -29.7 | 13.8 | -26.4
30 | NC(CCCCNC(=O)OCc1ccccc1)C(=O)OCc1ccccc1 (configuration not stated) | -15.2 | -20.4% | -9.7% | 15.6 | -0.75 | -18.5
31 | COC(=O)c1cccc2c1ccc1ccc3ccccc3c12 | -7.9 | -19.4% | -7.05% | -84.5 | -10.2 | -17.9
32 | CCOc1cccc(OCC)c1C | -4.55 | -17.4% | -2.55% | 11.3 | -9 | 14.9
33 | COC1(OC)CCC(OC)(OC)C(OC)(OC)C1(OC)OC | 4.75 | 8.1% | 11.7% | -4.2 | -16.2 | 2.75
34 | CCOC(=O)C1=C(C)N(NC(N)=O)C2(N)N(NC(N)=O)C(C)=C(C(=O)OCC)C12C#N (configuration not stated) | -6.95 | 21.9% | 17.6% | 4.3 | 10.6 | -12.1
35 | CC(=O)C(C)(C)O | 45.4 | -5.55% | 48.8% | -8.7 | 14.2 | 38.9
36 | O=C1c2ccccc2OCC1CS(=O)(=O)CC1COc2ccccc2C1=O (configuration not stated) | -9.5 | 9.7% | -5.45% | 16.2 | -0.5 | 7.4
37 | COC1OC(COC(=O)c2ccc([N+](=O)[O-])cc2)C(O)C1SC#N (configuration not stated) | 43.5 | -2.3% | 41.3% | -10.1 | 13.2 | 42.8
